# Data from the supplement of paper PMC8728848.
# Shown is part of a subset that was picked to be rich in the strongest signals.
# Tests used:
# Experiment in all cases: glycan array binding signal (z-score within array); higher = stronger binding
# Details in all cases: glycan notation: IUPAC condensed, linker removed
# Fuc(a1-2)Gal(b1-3)GalNAc = target: Fuc(a1-2)Gal(b1-3)GalNAc
# In short: (§1)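 Glycan array data were curated from 3228 arrays in the Consortium for Functional Glycomics database and kept only where the protein sequence was available. Glycan names were converted to IUPAC-condensed notation, and columns mapping to the same glycan were averaged. The binding signal is a within-array Z-score, averaged across arrays of the same protein sequence at different concentrations or buffers and across linkers. Negative Z-scores can be read as non-binding.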
# [1] = target: Fuc(a1-2)[Gal(a1-3)]Gal(b1-4)Glc
# In short: as §1
# [2] = target: Fuc(a1-2)[Gal(a1-3)]Gal(b1-4)GlcNAc(b1-2)Man(a1-3)[Fuc(a1-2)[Gal(a1-3)]Gal(b1-4)GlcNAc(b1-2)Man(a1-6)]Man(b1-4)GlcNAc(b1-4)GlcNAc
# In short: as §1
# [3] = target: Fuc(a1-2)[Gal(a1-4)]Gal(b1-4)GlcNAc
# In short: as §1
# [4] = target: Fuc(a1-2)[GalNAc(a1-3)]Gal(b1-3)GalNAc(a1-3)[Fuc(a1-2)]Gal(b1-4)GlcNAc
# In short: as §1
# [5] = target: Gal(a1-4)Gal(b1-3)GlcNAc(b1-2)Man(a1-3)[Gal(a1-4)Gal(b1-3)GlcNAc(b1-2)Man(a1-6)]Man(b1-4)GlcNAc(b1-4)GlcNAc
# In short: as §1
# Gal(a1-6)Glc = target: Gal(a1-6)Glc
# In short: as §1
# Gal(b1-2)Gal = target: Gal(b1-2)Gal
# In short: as §1
# [6] = target: Gal(b1-3)Gal(b1-4)GlcNAc(b1-2)Man(a1-3)[Gal(b1-3)Gal(b1-4)GlcNAc(b1-2)Man(a1-6)]Man(b1-4)GlcNAc(b1-4)GlcNAc
# In short: as §1
# Gal(b1-3)GalNAc = target: Gal(b1-3)GalNAc
# In short: as §1
# [7] = target: Gal(b1-3)GlcNAc(b1-2)[Gal(b1-3)GlcNAc(b1-6)]Man(a1-6)[Gal(b1-3)GlcNAc(b1-2)Man(a1-3)]Man(b1-4)GlcNAc(b1-4)GlcNAc
# In short: as §1
# [8] = target: Gal(b1-3)GlcNAc(b1-3)Gal(b1-4)Glc
# In short: as §1
# [9] = target: Gal(b1-3)[Neu5Ac(a2-6)]GalNAc
# In short: as §1
# [10] = target: Gal(b1-3)[Neu5Ac(b2-6)]GalNAc
# In short: as §1
# Gal(b1-4)GlcNAc = target: Gal(b1-4)GlcNAc
# In short: as §1
# [11] = target: Gal(b1-4)GlcNAc(b1-3)Gal(b1-4)Glc
# In short: as §1
# [12] = target: Gal(b1-4)GlcNAc(b1-3)[Gal(b1-4)GlcNAc(b1-6)]Gal(b1-4)GlcNAc
# In short: as §1
# [13] = target: Gal(b1-4)GlcNAc(b1-6)Gal(b1-4)GlcNAc
# In short: as §1
# Gal3S(b1-3)GalNAc = target: Gal3S(b1-3)GalNAc
# In short: as §1
# [14] = target: GlcNAc(a1-4)Gal(b1-4)GalNAc
# In short: as §1
# [15] = target: GlcNAc(a1-4)Gal(b1-4)GlcNAc(b1-3)Gal(b1-4)Glc
# In short: as §1
# [16] = target: GlcNAc(b1-2)Gal(b1-3)GalNAc
# In short: as §1
# [17] = target: GlcNAc(b1-3)Gal(b1-3)GalNAc
# In short: as §1
# GlcNAc(b1-3)GalNAc = target: GlcNAc(b1-3)GalNAc
# In short: as §1
# Kdn(a2-3)Gal(b1-3)GalNAc = target: Kdn(a2-3)Gal(b1-3)GalNAc
# In short: as §1
# Neu5Ac(a2-3)Gal = target: Neu5Ac(a2-3)Gal
# In short: as §1
# [18] = target: Neu5Ac(a2-3)Gal(b1-3)GalNAc
# In short: as §1
# [19] = target: Neu5Ac(a2-3)Gal(b1-3)GalNAc(b1-4)[Neu5Ac(a2-8)Neu5Ac(a2-3)]Gal(b1-4)Glc
# In short: as §1
# [20] = target: Neu5Ac(a2-3)Gal(b1-4)GlcNAc
# In short: as §1
# [21] = target: Neu5Ac(a2-3)Gal(b1-4)GlcNAc(b1-6)[Neu5Ac(a2-3)Gal(b1-3)]GalNAc
# In short: as §1
binder,measurement,setting,value
"Tap1 (Sordaria macrospora), Q50IV4 (protein) MSHHHHHHHHYTLHLRLINDTSDTLTLVEQTSWWGKNTIWSQVRSTGVHVLSMAASGSSGMLRFQTSKGDFFAVAVGVHNYKRWCDVLVDTADEAPLTKLHPKYYDDKDAKYQALWAQASEFEAKSKSGKTVRIKFYQADGNVLRATVEYL",glycan array binding signal (z-score),Fuc(a1-2)Gal(b1-3)GalNAc,2.96
same,glycan array binding signal (z-score),[1],-0.234
same,glycan array binding signal (z-score),[2],-0.244
same,glycan array binding signal (z-score),[3],-0.242
same,glycan array binding signal (z-score),[4],-0.246
same,glycan array binding signal (z-score),[5],-0.221
same,glycan array binding signal (z-score),Gal(a1-6)Glc,-0.248
same,glycan array binding signal (z-score),Gal(b1-2)Gal,-0.207
same,glycan array binding signal (z-score),[6],-0.225
same,glycan array binding signal (z-score),Gal(b1-3)GalNAc,3.97
same,glycan array binding signal (z-score),[7],-0.179
same,glycan array binding signal (z-score),[8],-0.23
same,glycan array binding signal (z-score),[9],4.09
same,glycan array binding signal (z-score),[10],-0.25
same,glycan array binding signal (z-score),Gal(b1-4)GlcNAc,-0.237
same,glycan array binding signal (z-score),[11],-0.235
same,glycan array binding signal (z-score),[12],-0.264
same,glycan array binding signal (z-score),[13],-0.224
same,glycan array binding signal (z-score),Gal3S(b1-3)GalNAc,5.01
same,glycan array binding signal (z-score),[14],0.868
same,glycan array binding signal (z-score),[15],-0.223
same,glycan array binding signal (z-score),[16],2.86
same,glycan array binding signal (z-score),[17],2.84
same,glycan array binding signal (z-score),GlcNAc(b1-3)GalNAc,1.62
same,glycan array binding signal (z-score),Kdn(a2-3)Gal(b1-3)GalNAc,3.63
same,glycan array binding signal (z-score),Neu5Ac(a2-3)Gal,-0.232
same,glycan array binding signal (z-score),[18],4.27
same,glycan array binding signal (z-score),[19],-0.198
same,glycan array binding signal (z-score),[20],-0.251
same,glycan array binding signal (z-score),[21],1.16
